# Laboratory results taken from the supplement of paper PMC8728848.
# About 410 targets per protein were measured; listed, in parts, are those with the strongest signals and a random draw of the rest.
# B1: LngA (Escherichia coli) (protein)
# chain: MLSVYNRTQKFKAEARKKIAKYHELRKQRGMSLLEVIIVLGIIGTIAAGVVILAQRAFDSRAVTDLVTNTNTVRVRMKDAYQRDGKYPDFVDPLSLTANTIKTDTSGIPAAQLVQLGKITPDEVRNNISGDFIAIGGALTSNGAQVKKGFAIELNGLSQEQCRSILGQVGNNWEYVAIGTSASGSYAMTATGVDMSVAASTTVLRSLGNNGQTTLTADKILSTCTAQVNSITLGSR
# What was measured:
# Test in all cases: glycan array binding signal (z-score within array); higher = stronger binding
# Conditions in all cases: glycan notation: IUPAC condensed, linker removed
# [1] = target: Fuc(a1-2)Gal(b1-4)GlcNAc(b1-3)Gal(b1-4)GlcNAc(b1-2)Man(a1-3)[Fuc(a1-2)Gal(b1-4)GlcNAc(b1-3)Gal(b1-4)GlcNAc(b1-2)Man(a1-6)]Man(b1-4)GlcNAc(b1-4)GlcNAc
# Outline: (§1)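 Glycan array data were curated from 3228 arrays in the Consortium for Functional Glycomics database and kept only where the protein sequence was available. Glycan names were converted to IUPAC-condensed notation, and columns mapping to the same glycan were averaged. The binding signal is a within-array Z-score, averaged across arrays of the same protein sequence at different concentrations or buffers and across linkers. Negative Z-scores can be read as non-binding.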
# [2] = target: Fuc(a1-2)Gal(b1-4)[Fuc(a1-3)]GlcNAc(b1-3)Gal(b1-4)[Fuc(a1-3)]GlcNAc(b1-3)Gal(b1-4)[Fuc(a1-3)]GlcNAc
# Outline: as §1
# [3] = target: Fuc(a1-2)Gal(b1-4)[Fuc(a1-3)]GlcNAc(b1-3)GalNAc
# Outline: as §1
# [4] = target: Fuc(a1-2)Gal6S(b1-4)Glc6S
# Outline: as §1
# [5] = target: Fuc(a1-3)[Gal(b1-4)]GlcNAc(b1-6)GalNAc
# Outline: as §1
# [6] = target: Gal(a1-2)Gal
# Outline: as §1
# [7] = target: Gal(a1-3)Gal(b1-3)GlcNAc
# Outline: as §1
# [8] = target: Gal(a1-3)Gal(b1-4)Glc
# Outline: as §1
# [9] = target: Gal(a1-4)GlcNAc
# Outline: as §1
# [10] = target: Gal(b1-2)Gal
# Outline: as §1
# [11] = target: Gal(b1-3)Gal
# Outline: as §1
# [12] = target: Gal(b1-3)GalNAc
# Outline: as §1
# [13] = target: Gal(b1-3)[Fuc(a1-4)]GlcNAc(b1-6)GalNAc
# Outline: as §1
# [14] = target: Gal(b1-4)GalNAc(b1-3)[Fuc(a1-2)]Gal(b1-4)GlcNAc
# Outline: as §1
# [15] = target: Gal(b1-4)GlcNAc(b1-3)Gal(b1-4)GlcNAc(b1-2)Man(a1-3)[Gal(b1-4)GlcNAc(b1-3)Gal(b1-4)GlcNAc(b1-2)Man(a1-6)]Man(b1-4)GlcNAc(b1-4)GlcNAc
# Outline: as §1
# [16] = target: Gal(b1-4)GlcNAc(b1-3)Gal(b1-4)GlcNAc(b1-2)Man(a1-3)[Gal(b1-4)GlcNAc(b1-3)Gal(b1-4)GlcNAc(b1-2)Man(a1-6)]Man(b1-4)GlcNAc(b1-4)[Fuc(a1-6)]GlcNAc
# Outline: as §1
# [17] = target: Gal(b1-4)GlcNAc(b1-3)Gal(b1-4)GlcNAc(b1-2)[Gal(b1-4)GlcNAc(b1-3)Gal(b1-4)GlcNAc(b1-6)]Man(a1-6)[Gal(b1-4)GlcNAc(b1-3)Gal(b1-4)GlcNAc(b1-2)Man(a1-3)]Man(b1-4)GlcNAc(b1-4)[Fuc(a1-6)]GlcNAc
# Outline: as §1
# [18] = target: Gal(b1-4)GlcNAc(b1-3)Gal(b1-4)GlcNAc(b1-3)Gal(b1-4)GlcNAc(b1-2)Man(a1-3)[Gal(b1-4)GlcNAc(b1-3)Gal(b1-4)GlcNAc(b1-3)Gal(b1-4)GlcNAc(b1-2)Man(a1-6)]Man(b1-4)GlcNAc(b1-4)GlcNAc
# Outline: as §1
# [19] = target: Gal(b1-4)GlcNAc(b1-3)[Gal(b1-4)GlcNAc(b1-6)]Gal(b1-4)GlcNAc
# Outline: as §1
# [20] = target: Gal(b1-4)GlcNAc(b1-3)[GlcNAc(b1-6)]Gal(b1-4)GlcNAc
# Outline: as §1
# [21] = target: Gal(b1-4)GlcNAc6P
# Outline: as §1
# [22] = target: Gal(b1-6)Gal
# Outline: as §1
# [23] = target: Gal3S(b1-3)GlcNAc
# Outline: as §1
# [24] = target: Gal3S(b1-4)Glc
# Outline: as §1
# [25] = target: Gal3S6S(b1-4)GlcNAc6S
# Outline: as §1
# [26] = target: GalNAc(b1-3)Gal
# Outline: as §1
# [27] = target: GalNAc(b1-4)GlcNAc(b1-2)Man(a1-3)[GalNAc(b1-4)GlcNAc(b1-2)Man(a1-6)]Man(b1-4)GlcNAc(b1-4)GlcNAc
# Outline: as §1
# [28] = target: GalNAc(b1-4)GlcNAc6S
# Outline: as §1
# [29] = target: Glc(a1-6)Glc(a1-6)Glc
# Outline: as §1
# [30] = target: GlcA(b1-6)Gal
# Outline: as §1
# [31] = target: GlcNAc(a1-4)Gal(b1-4)GlcNAc(b1-3)Gal(b1-4)[Fuc(a1-3)]GlcNAc(b1-3)Gal(b1-4)[Fuc(a1-3)]GlcNAc
# Outline: as §1
# [32] = target: GlcNAc(b1-3)Gal(b1-3)GalNAc
# Outline: as §1
# [33] = target: GlcNAc(b1-3)Gal(b1-4)Glc
# Outline: as §1
# [34] = target: GlcNAc(b1-3)Gal(b1-4)GlcNAc(b1-6)[Gal(b1-3)]GalNAc
# Outline: as §1
# [35] = target: Kdn(a2-3)Gal(b1-3)GalNAc
# Outline: as §1
# [36] = target: Man(a1-2)Man(a1-2)Man(a1-3)Man
# Outline: as §1
# [37] = target: Man(a1-2)Man(a1-3)[Man(a1-2)Man(a1-6)]Man(a1-6)[Man(a1-2)Man(a1-2)Man(a1-3)]Man
# Outline: as §1
# [38] = target: Man(a1-3)[Man(a1-6)]Man
# Outline: as §1
# [39] = target: Man(a1-3)[Man(a1-6)]Man(a1-6)[Man(a1-2)Man(a1-3)]Man(b1-4)GlcNAc(b1-4)GlcNAc
# Outline: as §1
# [40] = target: Man(a1-6)Man
# Outline: as §1
# [41] = target: Neu5Ac(a2-3)Gal(b1-3)GalNAc(b1-3)Gal(a1-4)Gal(b1-4)Glc
# Outline: as §1
# [42] = target: Neu5Ac(a2-3)Gal(b1-4)GlcNAc(b1-2)Man
# Outline: as §1
# [43] = target: Neu5Ac(a2-3)Gal(b1-4)GlcNAc(b1-3)Gal
# Outline: as §1
# [44] = target: Neu5Ac(a2-3)Gal(b1-4)GlcNAc(b1-3)Gal(b1-4)GlcNAc(b1-3)Gal(b1-4)GlcNAc
# Outline: as §1
# [45] = target: Neu5Ac(a2-3)Gal(b1-4)GlcNAc(b1-3)Gal(b1-4)[Fuc(a1-3)]GlcNAc
# Outline: as §1
# [46] = target: Neu5Ac(a2-3)Gal(b1-4)GlcNAc(b1-6)[Neu5Ac(a2-3)Gal(b1-3)]GalNAc
# Outline: as §1
# [47] = target: Neu5Ac(a2-6)Gal(b1-3)GlcNAc(b1-3)[Gal(b1-4)GlcNAc(b1-6)]Gal(b1-4)Glc
# Outline: as §1
# [48] = target: Neu5Ac(a2-6)Gal(b1-4)Glc
# Outline: as §1
# [49] = target: Neu5Ac(a2-6)Gal(b1-4)GlcNAc(b1-2)Man(a1-3)[Gal(b1-4)GlcNAc(b1-2)Man(a1-6)]Man(b1-4)GlcNAc(b1-4)GlcNAc
# Outline: as §1
# [50] = target: Neu5Ac(a2-6)Gal(b1-4)GlcNAc(b1-2)Man(a1-3)[Man(a1-6)]Man(b1-4)GlcNAc(b1-4)GlcNAc
# Outline: as §1
# [51] = target: Neu5Ac(a2-6)Gal(b1-4)GlcNAc(b1-3)Gal(b1-4)GlcNAc(b1-3)GalNAc
# Outline: as §1
# [52] = target: Neu5Ac(a2-6)Gal(b1-4)GlcNAc(b1-6)GalNAc
# Outline: as §1
# [53] = target: Neu5Ac(a2-8)Neu5Ac(a2-8)Neu5Ac(a2-3)[Gal(b1-3)GalNAc(b1-4)]Gal(b1-4)Glc
# Outline: as §1
# [54] = target: Neu5Ac(a2-8)Neu5Gc(a2-3)Gal(b1-4)GlcNAc
# Outline: as §1
# [55] = target: Neu5Gc(a2-6)Gal(b1-4)GlcNAc
# Outline: as §1
binder,measurement,setting,value
B1,glycan array binding signal (z-score),[1],-0.248
same,glycan array binding signal (z-score),[2],-0.414
same,glycan array binding signal (z-score),[3],0.215
same,glycan array binding signal (z-score),[4],0.398
same,glycan array binding signal (z-score),[5],-0.182
same,glycan array binding signal (z-score),[6],0.247
same,glycan array binding signal (z-score),[7],2.92
same,glycan array binding signal (z-score),[8],-0.144
same,glycan array binding signal (z-score),[9],-0.206
same,glycan array binding signal (z-score),[10],2.94
same,glycan array binding signal (z-score),[11],-0.316
same,glycan array binding signal (z-score),[12],-0.143
same,glycan array binding signal (z-score),[13],-0.438
same,glycan array binding signal (z-score),[14],-0.632
same,glycan array binding signal (z-score),[15],3.2
same,glycan array binding signal (z-score),[16],-0.289
same,glycan array binding signal (z-score),[17],4.27
same,glycan array binding signal (z-score),[18],3.43
same,glycan array binding signal (z-score),[19],-0.205
same,glycan array binding signal (z-score),[20],-0.507
same,glycan array binding signal (z-score),[21],4.74
same,glycan array binding signal (z-score),[22],0.393
same,glycan array binding signal (z-score),[23],-0.1
same,glycan array binding signal (z-score),[24],4.16
same,glycan array binding signal (z-score),[25],2.24
same,glycan array binding signal (z-score),[26],0.532
same,glycan array binding signal (z-score),[27],-0.153
same,glycan array binding signal (z-score),[28],-0.467
same,glycan array binding signal (z-score),[29],0.075
same,glycan array binding signal (z-score),[30],0.408
same,glycan array binding signal (z-score),[31],0.38
same,glycan array binding signal (z-score),[32],0.147
same,glycan array binding signal (z-score),[33],-0.256
same,glycan array binding signal (z-score),[34],-0.006
same,glycan array binding signal (z-score),[35],-0.202
same,glycan array binding signal (z-score),[36],-0.556
same,glycan array binding signal (z-score),[37],-0.506
same,glycan array binding signal (z-score),[38],-0.411
same,glycan array binding signal (z-score),[39],-0.239
same,glycan array binding signal (z-score),[40],3.82
same,glycan array binding signal (z-score),[41],-0.375
same,glycan array binding signal (z-score),[42],3.6
same,glycan array binding signal (z-score),[43],-0.531
same,glycan array binding signal (z-score),[44],-0.508
same,glycan array binding signal (z-score),[45],2.73
same,glycan array binding signal (z-score),[46],-0.439
same,glycan array binding signal (z-score),[47],-0.533
same,glycan array binding signal (z-score),[48],-0.2
same,glycan array binding signal (z-score),[49],-0.321
same,glycan array binding signal (z-score),[50],-0.28
same,glycan array binding signal (z-score),[51],-0.361
same,glycan array binding signal (z-score),[52],2.77
same,glycan array binding signal (z-score),[53],-0.06
same,glycan array binding signal (z-score),[54],-0.319
same,glycan array binding signal (z-score),[55],-0.433
